Bioassay records as filed in PubChem.
Most compounds without a hit are left out; they make up all but 2.3% or so of the library.
ADAM10 inh – ADAM10 inhibition, QFRET primary screen | O14672 | recombinant ADAM10, EDANS/DABCYL FRET peptide cleavage, 3 h | inhibition, % at 7 µM | actives 0.62% (n = 370,000);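 active = inhibition above a per-campaign cutoff equal to the mean of compounds falling between control-based bounds plus 3 SD, cut at about 20% in these data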
KLK7 zymogen act – proKLK7 (human) activation, primary screen; purified proKLK7, EDANS-DABCYL substrate fluorescence; 100% is mature enzyme control, 0% vehicle; activation, % at 7 µM; actives 0.9% (n = 370,000); AID 652039;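 active = activation above the mean of all tested compounds plus 3 SD, computed per campaign excluding outliers beyond control limits, cut at about 13% in these data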
ADAM17 inh – ADAM17 inhibition, QFRET primary screen; actives 0.83% (n = 370,000); inhibition, % at 6.95 µM; recombinant ADAM17, EDANS/DABCYL FRET peptide cleavage; P78536;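 active = inhibition above the mean of compounds lying between control limits plus 3 SD, set per campaign, cut at about 8.5% in these data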
Target sequence (P78536 215-824 limits assumed): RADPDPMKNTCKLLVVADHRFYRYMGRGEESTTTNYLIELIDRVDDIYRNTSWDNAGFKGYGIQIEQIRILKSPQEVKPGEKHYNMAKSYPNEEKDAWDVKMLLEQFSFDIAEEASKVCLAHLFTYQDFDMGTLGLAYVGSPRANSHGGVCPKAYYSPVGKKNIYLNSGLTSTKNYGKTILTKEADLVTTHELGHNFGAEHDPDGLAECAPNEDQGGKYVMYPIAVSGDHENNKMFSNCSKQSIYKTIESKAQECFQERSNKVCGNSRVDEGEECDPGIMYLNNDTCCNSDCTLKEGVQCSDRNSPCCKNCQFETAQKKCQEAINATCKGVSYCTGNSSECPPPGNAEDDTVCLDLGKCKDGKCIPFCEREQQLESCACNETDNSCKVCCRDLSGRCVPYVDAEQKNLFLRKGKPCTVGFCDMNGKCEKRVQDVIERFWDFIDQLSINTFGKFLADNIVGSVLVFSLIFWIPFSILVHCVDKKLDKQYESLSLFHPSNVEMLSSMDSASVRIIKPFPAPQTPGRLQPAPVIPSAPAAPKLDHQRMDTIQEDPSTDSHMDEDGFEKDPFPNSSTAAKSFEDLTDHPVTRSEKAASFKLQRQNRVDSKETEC
V-ATPase pHluor – regulators of yeast V-ATPase proton transport. S. cerevisiae, pHLuorin cytosolic pH fluorescence. response, % at 10 µM. actives 0.37% (n = 350,000). AID 504577; in the data active = response mostly above about 7.3%, no sharp cut-off; inactive = mostly below about 5.4%; note: actives read high
V-ATPase pH SP – yeast V-ATPase proton transport regulation | S. cerevisiae pHLuorin cytosolic pH | response, % at 10 µM | actives 2% (n = 980) | shares compounds with V-ATPase pHluor; in the data active = response above about 24%
Each line names hits and unclear results; the compound was inactive in the other large screens (follow-up assays come after a bar, where shown).

CC1CCN(c2ccc(C(=O)O)cc2NS(=O)(=O)c2ccccc2[N+](=O)[O-])CC1	none (no result: V-ATPase pHluor)
Cc1ccc(S(=O)(=O)C=CS(=O)(=O)c2ccc(C)cc2)cc1	V-ATPase pHluor 20.1 | V-ATPase pH SP 114.8
Cc1ccc(Cn2cc(COC(=O)Nc3ccc(F)cc3)nn2)cc1	none (no result: V-ATPase pHluor)
CCOc1ccccc1N(CC(=O)Nc1cccnc1)S(=O)(=O)c1ccc(C)cc1	V-ATPase pHluor 9.9 | V-ATPase pH SP inactive
CCOC(=O)c1c(NC(=S)Nc2ccccc2)sc2c1CCCCC2	none (no result: ADAM10 inh, KLK7 zymogen act, ADAM17 inh)
COc1cc(CNn2cn[nH]c2=S)ccc1OCC(=O)NC(C)(C)C	V-ATPase pHluor 8.9 | V-ATPase pH SP inactive
CCc1cc(-c2cnnn2Cc2ccc3ccccc3c2)ccc1-c1cn(CC(C)C)nn1	V-ATPase pHluor 7.2 | V-ATPase pH SP inactive
COc1ccccc1NC(=O)C(C)OC(=O)CCCOc1ccccc1 (stereo unspecified)	V-ATPase pHluor 10.9 | V-ATPase pH SP inactive
CCOC(=O)[C@@]12CCC3=C1N(CCC3)C(=O)[C@H](CC(=O)NCCCCc1ccccc1)C2	none (no result: V-ATPase pHluor)
COc1cc(OC)cc(C(=O)NCCN2C(=O)C3C4C=CC(C4)C3C2=O)c1 (stereo unspecified)	none (no result: V-ATPase pHluor)
Cc1ccc(N2CCN(S(=O)(=O)N3CCCCC3)CC2)cc1C	V-ATPase pHluor 10.7 | V-ATPase pH SP inactive
CC(c1ccccc1)C1C(C#N)=C(N)OC2=C1C(=O)CC(C)(C)C2 (stereo unspecified)	V-ATPase pHluor 11 | V-ATPase pH SP inactive
Cc1[nH]nc2c1C(c1ccc(Br)cc1)N(Cc1ccccc1)C2=O (stereo unspecified)	none (no result: V-ATPase pHluor)
O=C(CN1C(=O)NC2(CCCC2)C1=O)NCCc1ccc(F)cc1	V-ATPase pHluor 11.0 | V-ATPase pH SP inactive
N#Cc1ccc(-c2ccco2)nc1SCc1ccccc1	none
O=C1CCCC2=C1C(c1ccc(O)c(O)c1)c1c(ccc3ncccc13)N2 (stereo unspecified)	none
CCOC(=O)[C@@]12CCC3=C1N(CCC3)C(=O)[C@H](CC(=O)NCC1CCCCC1)C2	none (no result: V-ATPase pHluor)
CC1CC(C)CN(C(=O)CN2C(=O)NC3(CCCCCC3)C2=O)C1 (stereo unspecified)	V-ATPase pHluor 11.9 | V-ATPase pH SP inactive
Cc1ccc(S(=O)(=O)NC(=O)NCCCCNC(=O)NS(=O)(=O)c2ccc(C)cc2)cc1	V-ATPase pHluor 18 | V-ATPase pH SP inactive
CCCN(C(=O)COc1ccc(C(C)=O)cc1OC)C1CCS(=O)(=O)C1 (stereo unspecified)	V-ATPase pHluor 10.2 | V-ATPase pH SP inactive
CCCCOC(=O)Nc1ccc(S(=O)(=O)Nc2ccc([N+](=O)[O-])cc2)cc1	none
CC(=O)NC(C)(c1ccccc1)c1nc(-c2cc(F)cc(F)c2)cs1 (stereo unspecified)	none (no result: V-ATPase pHluor)
COc1ccccc1C/C(N)=N/OC(=O)c1ccc2c(c1)OCO2	V-ATPase pHluor 8.5 | V-ATPase pH SP inactive
C#CCN1CC(COc2ccccc2)OCCS1(=O)=O (stereo unspecified)	none (no result: V-ATPase pHluor)
COC(=O)c1cc2c(c3c4cc(F)ccc4n(S(=O)(=O)c4ccccc4)c13)C(=O)N(C)C2	none (no result: V-ATPase pHluor)
COCCN1CCN(C(=O)C2CCC(=O)N(CCc3cccc(F)c3)C2)CC1 (stereo unspecified)	V-ATPase pHluor 7.4 | V-ATPase pH SP inactive
CCCCn1c(=O)c(C(=O)OCC)c(O)c2ccccc21	V-ATPase pHluor 9.8 | V-ATPase pH SP inactive
Cn1c(=O)c2[nH]c(N=NN3CCCCC3)nc2n(C)c1=O	none
CCCCNS(=O)(=O)c1ccc(OC)c(C)c1	none
O=C(NCCc1c[nH]c2ccccc12)C1CCC(=O)N(CCc2cccc(F)c2)C1 (stereo unspecified)	V-ATPase pHluor 11.1 | V-ATPase pH SP inactive
COC(=O)c1ccc(CN2C(=O)[C@]3(OCCC=C[C@H]3C)c3cc(OC)ccc32)cc1	none (no result: V-ATPase pHluor)
C=CCOC(=O)N[C@@H](c1cccc(OC)c1)[C@@H](C)/C=C/CC(=O)O	none (no result: V-ATPase pHluor)
CCOC(=O)[C@@]12CCCC=C1N(CCc1ccc(Cl)cc1)C(=O)[C@H]2CC(=O)NCC12CC3CC(CC(C3)C1)C2	none (no result: V-ATPase pHluor)
Cc1ccccc1N(C)C(=O)Cn1nnc(-c2ccccc2F)n1	none (no result: V-ATPase pHluor)
Cc1c(-n2c(SCC(=O)O)nnc2-c2ccccc2Br)c(=O)n(-c2ccccc2)n1C	V-ATPase pHluor 7.1 | V-ATPase pH SP inactive
CN(C)c1ccc(C=C2C=Cc3ccccc32)cc1	V-ATPase pHluor 12.2 | V-ATPase pH SP inactive
c1ccc(CSC2=NCCCN2)cc1	none | V-ATPase pH SP inactive
CSc1nnc(-c2ccccc2)o1	none | V-ATPase pH SP inactive
Nc1nc2c(ncn2[C@@H]2O[C@H](C(=O)N[C@@H](Cc3ccccc3)C(=O)NCc3ccc4c(c3)OCO4)[C@@H](O)[C@H]2O)c(=O)[nH]1	none (no result: V-ATPase pHluor)
CCN1CCN(CCCNC(=O)Cn2nc(C)n3nc(-c4ccccc4)cc3c2=O)CC1	V-ATPase pHluor 19 | V-ATPase pH SP inactive
O=C1N2Cc3ccccc3C2CS(=O)(=O)N1C1CCCC1 (stereo unspecified)	none (no result: V-ATPase pHluor)
